According to PubChem BioAssay (NCATS):
Results filed as inconclusive are left out. The source made the active and inactive calls. Calls come from the whole dose curve; as a rule, active = well fitted cell-killing curve with a large enough effect; inconclusive = small, poorly fitted or top-dose-only effect, or effect the other way; inactive = flat fitted curve, though single readings scatter.

Legend:
Assay in all cases: Primary qHTS to identify gynecologic anti-cancer compounds using libraries of approved drugs and bioactive compounds (AID 1345084); note: nearly all actives have a fitted effect of over 55% in size
Details in all cases: Gynecologic cancer cell panel viability, ATPlite luminescence, 48 h; series mostly up to 57.5 µM
OV90 = test system: OV90
Outline: (§1)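 Five-concentration response, 48 h; readout is ATP-driven luciferase luminescence.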

PA-1 = test system: PA-1
Outline: as §1

SKOV3 = test system: SKOV3
Outline: as §1

Tov-21-G = test system: Tov-21-G
Outline: as §1

Tov112D = test system: Tov112D
Outline: as §1
% is set by controls: 0 for no effect and ±100 for the full control effect.

CC(NC(=O)c1ccccc1N)C(=O)O (stereo not given)
inactive: Potency (OV90) | Potency (PA-1) | Potency (SKOV3) | Potency (Tov-21-G) | Potency (Tov112D)

C[C@H]1CC(=O)C2=C(C1)C(O)C(O)[C@@]1(O)[C@H]2C(=O)c2cccc(O)c2[C@@H]1O (stereo not given in full)
inactive: Potency (OV90) | Potency (PA-1) | Potency (SKOV3) | Potency (Tov-21-G) | Potency (Tov112D)

CCC(C)/C=C(C)/C=C/C1=CC2=C(Cl)C(=O)C(C)(O)C(=O)C2(O)C(OC)O1 (stereo not given)
inactive: Potency (OV90) | Potency (PA-1) | Potency (SKOV3) | Potency (Tov-21-G) | Potency (Tov112D)

CC1=C2C3OC(=O)C(C)C3(O)CCC2(C)CCC1 (stereo not given)
inactive: Potency (OV90) | Potency (PA-1) | Potency (SKOV3) | Potency (Tov-21-G) | Potency (Tov112D)

CC1C2=CC(=O)OC2(O)CC2C1C(O)CC1C(C)(CO)CCCC21C (stereo not given)
inactive: Potency (OV90) | Potency (PA-1) | Potency (SKOV3) | Potency (Tov-21-G) | Potency (Tov112D)

CC1(C)C[C@@H]2[C@H](C1)[C@@]1(C)C[C@]13C(O)OC[C@]3(O)[C@H]2O (stereo not given in full)
inactive: Potency (OV90) | Potency (PA-1) | Potency (SKOV3) | Potency (Tov-21-G) | Potency (Tov112D)

C=C[C@H]1[C@H](O[C@@H]2O[C@H](CO)[C@@H](O)[C@H](O)[C@H]2O)OC=C(C(=O)OC)[C@H]1CCO
inactive: Potency (OV90) | Potency (PA-1) | Potency (SKOV3) | Potency (Tov-21-G) | Potency (Tov112D)

C=C1C(=O)O[C@@H]2CC(C)=C([C@@H](C)CCCOC(C)=O)[C@@H](O)[C@H]12
inactive: Potency (OV90) | Potency (PA-1) | Potency (SKOV3) | Potency (Tov-21-G) | Potency (Tov112D)

O=C(O)C1(c2ccc(-c3ccc(Cl)c(Cl)c3)c(F)c2)CC1
inactive: Potency (OV90) | Potency (PA-1) | Potency (SKOV3) | Potency (Tov-21-G) | Potency (Tov112D)

C=C1CCC2(C(=O)OC3OC(CO)C(O)C(O)C3O)CCC3(C)C(=CCC4C5(C)CCC(OC6OC(CO)C(OC7OC(C)C(O)C(O)C7O)C(OC7OCC(O)C(O)C7O)C6O)C(C)(C)C5CCC43C)C2C1 (stereo not given)
inactive: activity change, negative = cytotoxicity (OV90) 9.22% [at 11.6 µM] | activity change, negative = cytotoxicity (PA-1) 18.7% [at 11.6 µM] | activity change, negative = cytotoxicity (SKOV3) 24.5% [at 11.6 µM] | activity change, negative = cytotoxicity (Tov-21-G) 0.21% [at 11.6 µM] | activity change, negative = cytotoxicity (Tov112D) 9.24% [at 11.6 µM]

CC1=C2C(=O)C=C(CO[C@@H]3O[C@H](CO)[C@@H](O)[C@H](O)[C@H]3O)[C@@H]2[C@H]2OC(=O)[C@H](C)[C@@H]2CC1
inactive: Potency (OV90) | Potency (PA-1) | Potency (SKOV3) | Potency (Tov-21-G) | Potency (Tov112D)

CC1(C)CC[C@]2(C(=O)O[C@@H]3O[C@H](CO)[C@@H](O)[C@H](O)[C@H]3O)CC[C@]3(C)C(=CCC4[C@@]5(C)C[C@H](O)[C@H](O[C@@H]6O[C@H](C(=O)O)[C@@H](O)[C@H](O)[C@H]6O)[C@@](C)(CO)C5CC[C@]43C)C2C1 (stereo not given in full)
inactive: activity change, negative = cytotoxicity (OV90) -11.4% [at 6.55 µM] | activity change, negative = cytotoxicity (PA-1) 1.64% [at 6.55 µM] | activity change, negative = cytotoxicity (SKOV3) 14.6% [at 6.55 µM] | activity change, negative = cytotoxicity (Tov-21-G) -2.15% [at 6.55 µM] | activity change, negative = cytotoxicity (Tov112D) 8.5% [at 6.55 µM]

OC[C@H]1O[C@@H](O[C@H]2[C@H](O)[C@@H](CO)O[C@@H](OCc3ccccc3)[C@@H]2O[C@@H]2OC[C@](O)(CO)[C@H]2O)[C@H](O)[C@@H](O)[C@@H]1O
inactive: Potency (OV90) | Potency (PA-1) | Potency (SKOV3) | Potency (Tov-21-G) | Potency (Tov112D)

CC(=O)OCC1OC(OC2COC(OC3COC(OC4C(OC5C(CO)OC(OC6CCC7(C)C(CCC8(C)C7CC=C7C9CC(C)(C)CCC9(C(=O)OC9OC(CO)C(O)C(O)C9OC9OCC(OC%10OCC(O)(CO)C%10O)C(O)C9O)C(O)CC78C)C6(C)C)C(O)C5O)OCC(O)C4O)C(O)C3O)C(O)C2O)C(OC(=O)/C=C/c2ccccc2)C(O)C1OC(C)=O (stereo not given)
inactive: activity change, negative = cytotoxicity (OV90) -0.455% [at 6.55 µM] | activity change, negative = cytotoxicity (PA-1) -23.4% [at 6.55 µM] | activity change, negative = cytotoxicity (SKOV3) 14.7% [at 6.55 µM] | activity change, negative = cytotoxicity (Tov-21-G) -3.47% [at 6.55 µM] | activity change, negative = cytotoxicity (Tov112D) 9.27% [at 6.55 µM]

c1cc(-c2cc(C3CCNCC3)[nH]n2)ccn1
inactive: Potency (OV90) | Potency (PA-1) | Potency (SKOV3) | Potency (Tov-21-G) | Potency (Tov112D)

COC(O)(CC(C)C)C1Oc2cc(C)[nH]c(=O)c2O1 (stereo not given)
inactive: Potency (OV90) | Potency (PA-1) | Potency (SKOV3) | Potency (Tov-21-G) | Potency (Tov112D)

C/C=C(\C)C(=O)OC1C2(O)CC3=C4CC(=O)OC(c5ccoc5)C4(C)CCC3C(C)(C2=O)C(C(OC(C)=O)C(=O)OC)C1(C)C (stereo not given)
inactive: Potency (OV90) | Potency (PA-1) | Potency (SKOV3) | Potency (Tov-21-G) | Potency (Tov112D)

CC(C)=CC[C@H]1O[C@]2(O)C([C@H]3CCC4[C@@]5(C)CC[C@H](O[C@@H]6O[C@H](CO)[C@H](O)[C@H](O[C@@H]7O[C@H](CO)[C@@H](O)[C@H](O)[C@H]7O)[C@H]6O[C@@H]6O[C@@H](C)[C@H](O)[C@@H](O)[C@H]6O)C(C)(C)C5CC[C@@]4(C)[C@]3(C)[C@H]2O)[C@@]1(C)O (stereo not given in full)
inactive: activity change, negative = cytotoxicity (OV90) -2.06% [at 11.6 µM] | activity change, negative = cytotoxicity (PA-1) 0.425% [at 11.6 µM] | activity change, negative = cytotoxicity (SKOV3) 28% [at 11.6 µM] | activity change, negative = cytotoxicity (Tov-21-G) -2.04% [at 11.6 µM] | activity change, negative = cytotoxicity (Tov112D) 6.89% [at 11.6 µM]
